About 83,000 compounds went through this panel and 20% of them were active in at least one assay; those are over-represented in the sample as a whole.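 Single-concentration screen, 48 h exposure, 96-well plates. Endpoint: percent growth. Below 10 = active.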 Unmarked numbers belong to inactive results. The source made the active and inactive calls.

The assay deals with MDA-MB-468 breast. The assay can be described thus: NCI-60 one-dose screen, 48 h (100 = growth as untreated, 0 = no growth, -100 = all killed). Conditions: 10 µM unless noted.
As for `CC(C)(C)C(=O)OCOP(=O)(OCOC(=O)C(C)(C)C)C1CCCN(O)C1=O` (stereo not given), the growth was -8.03% (active).
With `COc1ccc(N(CC(=O)NCCC[Te]c2ccccc2)C(=O)CNC(=O)OC(C)(C)C)cc1` the figure was 92.6%; with `CC(C)CCC[C@@H](C)[C@H]1CC[C@H]2[C@@H]3CC=C4C[C@@H](OC(=O)Cc5ccc(N(CCCl)CCCl)cc5)CC[C@]4(C)[C@H]3CC[C@]12C`, 107%; with `Cc1ccc(P(=O)(O)O)cc1`, 88.3%.
For `C/C(=C\c1ccn(-c2ccc(N)cc2C(F)(F)F)n1)[C@@H]1C[C@@H]2O[C@]2(C)CCC[C@H](C)[C@H](O)[C@@H](C)C(=O)C(C)(C)[C@@H](O)CC(=O)O1`, the growth was 28.6%.
On to `CCC(C)(C)[C@H](NC(=O)[C@H]1CCCCN1C)C(=O)N(C)[C@H](C[C@@H](OC(C)=O)c1nc(C(=O)N[C@@H](Cc2ccccc2)C[C@H](C)C(=O)O)cs1)C(C)C`, for which the growth is 7.54% (active).
With `CCC(Br)(CC)C(=O)NC(N)=O` the figure was 97.7%.
Regarding `O=C(O)C1C(C(=O)O)C2(Cl)C(Cl)=C(Cl)C1(Cl)C2(Cl)Cl.[Hg]` (stereo not given), the growth was 58.4%.
For the molecule `CN1CCC(O)(c2ccc(F)cc2)C(C(=O)c2ccc(F)cc2)C1` (stereo not given), the growth is 44.2%.
With `COc1cc([N+](=O)[O-])c2ncccc2c1[N+](=O)[O-]` the figure was 0.105% (active); with `CCC1(NC(=O)c2cc(F)c(F)c(F)c2F)C(=O)NC(=O)N(C(C)C)C1=O` (stereo not given), 95.2%.
With `COC12CC3(C)C(C4=CC(=O)OC4)CCC3(O)C3CCC4=CC(=O)CCC4(CO1)C32` (stereo not given) the figure was 101%; with `C=CCCCN=C=S`, 33.9%; with `CCC1(C(C)C)C(=O)NC(=S)NC1=O`, 89.9%.
`NC(N)=NC(N)=Nc1ccc(Cl)cc1`: the growth is 111%.
With `Cc1sc2c(c1C)C(c1ccc(Cl)cc1)=N[C@@H](CC(=O)OC(C)(C)C)c1nnc(C)n1-2` the figure was -10.8% (active); with `CN1CCC(c2c[nH]c3ccccc23)C1` (stereo not given), 116%; with `CC(C)[C@]12O[C@H]1[C@@H]1O[C@]13[C@]1(O[C@H]1C[C@H]1C4=C(CC[C@@]13C)C(=O)OC4)[C@@H]2OC(=O)OC(C)(C)C`, -48.4% (active).
With `CC(=O)O[C@H](C[C@H](C(C)C)N(C)C(=O)[C@@H](NC(=O)[C@H]1CCCCN1C)C(C)C)c1nc(C(=O)NC2CCC(C(=O)O)CC2)cs1` (stereo not given in full) the figure was 29.6%.
With `CCOCC1(CCc2ccccc2)C(=O)NC(=S)NC1=O` the figure was 119%; with `CC1[C@H](C)OC(=O)CC(O)CC(O)CC(O)CCC(O)C(O)C[C@]2(O)CC(O)C(C(=O)O)C(CC(OC3O[C@H](C)[C@@H](O)[C@H](N)[C@@H]3O)/C=C/C=C/C=C/C=C/CC/C=C/C=C/[C@H](C)[C@H]1O)O2` (stereo not given in full), 108%.
As for `CC(=O)O[C@H](C[C@H](C(C)C)N(C)C(=O)[C@@H](NC(=O)[C@H]1CCCCN1C)C(C)(C)C)c1nc(C(=O)N[C@@H](Cc2ccccc2)C[C@H](C)C(=O)O)cs1`, the growth was 4.72% (active).
With `ClCCN(CCCl)Cc1ccc(Nc2ccnc3cc(Cl)ccc23)cc1` the figure was -0.105% (active); with `CO[C@H]1CC[C@@]2(C)C(=CC[C@@H]3[C@@H]2CC[C@]2(C)C(=O)C(=O)C[C@@H]32)C1`, 102%; with `C[C@]12CCC(=O)CC1CC[C@@H]1C2CC[C@@]2(C)C1CC[C@@H]2OC(=O)CC[Se][Se]CCC(=O)O[C@H]1CCC2[C@@H]3CCC4CC(=O)CC[C@]4(C)C3CC[C@@]21C` (stereo not given in full), 77.5%.
With `CNc1ccc(C(=O)CC(O)CCC(C)C2OC(=O)CC(O)CC(=O)CC(O)CC(O)CC(O)CC(O)CC3(O)CC(O)C(C(=O)OC)C(CC(O[C@@H]4O[C@H](C)[C@@H](O)[C@H](N)[C@@H]4O)/C=C/C=C/C=C/C=C/C=C/C=C/C=C/C2C)O3)cc1` (stereo not given in full) the figure was 36.5%; with `CC1(C)N=C(N)N=C(N)N1c1ccc(OCCCCNC(=O)c2ccc(S(=O)(=O)F)cc2)c(Cl)c1`, 64.7%; with `CC[C@H](C)[C@H](NC(=O)[C@H]1CCCCN1C)C(=O)N(C)[C@H](C[C@@H](OC(C)=O)c1nc(C(=O)NC23CC(C(=O)OC)(C2)C3)cs1)C(C)C`, 4.52% (active).
With `CCC[CH2][Sn]([CH2]CCC)([CH2]CCC)[O]c1ccc(Cl)cc1Cl` the figure was -98.7% (active); with `C[C@@H]1CC[C@@H]2[C@@H]1[C@H](OC(=O)/C=C/C1CCCCC1)[C@]1(C3CCCCC3)C[C@@H](OC(=O)CO)[C@@]2(C)O1`, 59.5%.
Turning to `C/C(=C\c1cc(C(F)(F)F)n(-c2ccc(N)cc2)n1)[C@@H]1C[C@@H]2O[C@]2(C)CCC[C@H](C)[C@H](O)[C@@H](C)C(=O)C(C)(C)[C@@H](O)CC(=O)O1`, the growth is -16.6% (active).
With `CC1=C(CCCOC(=O)[C@H](N)CC(C)C)C2=C(C)C3(CC3)[C@@](C)(O)C(=O)C2=C1` the figure was -61.5% (active); with `CN[C@]1(c2ccccc2Cl)CCCC[C@H]1NCCCN1CCN(C)CC1`, 85.2%.
With `Cc1cc(N(CCCl)CCCl)ccc1C=Nc1ccc2ccccc2c1` the figure was -9.8% (active).
With `CC[C@H](C)[C@H](NC(=O)c1ncccn1)C(=O)N(C)[C@H](C[C@@H](OC(C)=O)c1nc(C(=O)N[C@@H](Cc2ccccc2)C[C@H](C)C(=O)OC)cs1)C(C)C` the figure was 23%; with `CC(=O)OCc1cc[c]([Hg][Cl])o1`, 21%; with `Cc1cc(Br)c([N+](=O)[O-])cc1[N+](=O)[O-]`, 58.4%.
Take `COc1cc2c(cc1OC)[C@@H]1N(CC2)C(=O)c2ccccc2[C@@]1(C)C(=O)O`: the growth is 103%.
On to `O=C(c1cccs1)C1NO[N+]([O-])=C1c1cccs1` (stereo not given), for which the growth was -47.7% (active).
With `Cn1cc(C=O)c2nccnc21` the figure was 98.1%.

The values are drawn from PubChem BioAssay (NCI).
